# Rows were chosen to be rich in hits. Some 7.3% of all compounds tested hit in one or more screens of this group.
# ELG1 genotox: inducers of genotoxicity in HEK293T ELG1-luciferase cells. HEK293T ELG1-luciferase reporter, luminescence, 16 h. Potency, µM (doses to about 46 µM), for the others: at the highest dose activity change, positive = activation, usual class: activators. hit rate 1.3% among 330,000; note: % of control where 0% means no effect; nearly all actives have a fitted effect of over 60% in size
#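 Quantitative HTS format in 1536-well plates. HEK293T ELG1-luciferase reporter cells receive test compound and are incubated 16 hr at 37 °C, 5% CO2; ONE-Glo added, 30 min room temperature, then luminescence read.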
# uPA generation: inhibitors of cell surface uPA generation; cell surface uPA generation assay, qHTS; Potency, µM (titrated, usually from 38.3 µM), for the others: at the top dose activity change, negative = inhibition, usual class: inhibitors; hit rate 0.31% among 330,000; AID 540303; active = well fitted inhibition curve with a large enough effect; inconclusive = small, poorly fitted or top-dose-only effect; inactive = no such curve, though single readings can be large or run the other way; tested in mouse RAW 264.7 cells; note: % is set by controls: 0 for no effect and ±100 for the full control effect; nearly all actives have a fitted effect of over 55% in size
# FLuc modulator: counter-screen for miR-21 project: firefly luciferase inhibitors or activators; AID 588342; hit rate 6.9% among 360,000; Potency, µM (titrated, usually from 57.5 µM), inactives show at the highest dose activity change, negative = inhibition, hits mostly inhibitors; P08659; purified FLuc, Km substrates, luminescence inhibition;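 note: plate controls were vehicle for no effect and reference inhibitor for full effect; nearly all actives have a fitted effect of over 55% in size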
# Target sequence (P08659 whole entry, looked up): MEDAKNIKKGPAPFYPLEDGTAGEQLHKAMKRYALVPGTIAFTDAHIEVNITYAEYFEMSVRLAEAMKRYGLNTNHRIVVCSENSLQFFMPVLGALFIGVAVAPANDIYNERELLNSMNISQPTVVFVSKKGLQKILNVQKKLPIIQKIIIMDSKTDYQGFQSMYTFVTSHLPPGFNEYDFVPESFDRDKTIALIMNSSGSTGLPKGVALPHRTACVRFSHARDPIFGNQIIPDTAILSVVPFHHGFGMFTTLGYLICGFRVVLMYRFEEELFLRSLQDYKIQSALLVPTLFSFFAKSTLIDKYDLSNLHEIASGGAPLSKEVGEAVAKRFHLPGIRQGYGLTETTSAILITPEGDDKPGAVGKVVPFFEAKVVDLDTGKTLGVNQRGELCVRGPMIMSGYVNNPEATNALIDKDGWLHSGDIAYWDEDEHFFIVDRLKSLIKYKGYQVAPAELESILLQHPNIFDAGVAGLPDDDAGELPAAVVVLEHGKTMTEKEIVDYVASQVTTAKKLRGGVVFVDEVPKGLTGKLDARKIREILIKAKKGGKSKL
#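 Purified P. pyralis luciferase (10nM final) with 10uM D-luciferin and 10uM ATP (Km levels) in 50mM Tris acetate pH 7.5, 10mM Mg acetate, 0.01% Tween-20, 0.05% BSA; qHTS 6-point titration, ~60 µM downward; luminescence read.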
# Rab9 promoter act: Rab9 promoter activation; Huh7 Rab9 promoter-luciferase reporter, luminescence, 24 h; Potency, µM (titrated, usually from 9.22 µM), without a hit: top-dose activation, negative = inhibition, most hits filed as activators; hit rate 2.8% among 320,000; note: % of control where 0% means no effect; nearly all actives have a fitted effect of over 60% in size
#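 Huh7 reporter line, Rab9 promoter upstream of luciferase. Compound exposure 24 h at 37 °C in reduced-serum medium with 10% FBS. Read-out: luminescence.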
# NPC1 promoter act: NPC1 promoter activation; Huh7 NPC1 promoter luciferase reporter, 24 h; Potency, µM (titrated, usually from 9.22 µM), for inactives: at the top dose activation, usual class: activators; hit rate 2.4% among 320,000; note: % of control where 0% means no effect; nearly all actives have a fitted effect of over 60% in size
#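 NPC1 promoter–luciferase Huh7 cells; 24 h compound; luminescence.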
# SMN2 splice up: increases expression of the SMN2 splice variant. HEK293 SMN2-luciferase splicing reporter, luminescence, 30-36 h. Potency, µM (series often up to 46.1 µM), for inactives: at the highest dose activity change, positive = activation, actives largely listed as activators. hit rate 2.8% among 210,000; note: % of control where 0% means no effect; nearly all actives have a fitted effect of over 55% in size
#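 HEK293 cells carry an SMN2 […]–luciferase reporter in which exon 7 inclusion puts luciferase in frame. Cells were plated 10-12 h before compound addition, then incubated 30-36 h at 37C. ONE-Glo luminescence was read; sodium butyrate at 4.5 mM final served as control.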
# Starred values were filed as active, the others as inactive; ? = inconclusive; / = no result shown; [ ] = dose if it differs, or a comment. Unless noted, calls come from the whole dose curve; as a rule, active = well fitted curve in the direction sought with a large enough effect; inconclusive = small, poorly fitted or top-dose-only effect, or another doubt; inactive = no such curve, though single readings can be large; an effect the other way counts as inactive or inconclusive. Potency is the fitted concentration of half-maximal effect.
SMILES,ELG1 genotox,uPA generation,FLuc modulator,Rab9 promoter act,NPC1 promoter act,SMN2 splice up
CCN1CCN(CCCNC(=O)Cn2nc(C)n3c(cc4c(OC)cccc43)c2=O)CC1,/,/,4%,/,/,-10%
CCNc1ncc2nc(-c3ccccc3)c(=O)n(Cc3ccc(F)cc3)c2n1,/,/,/,/,/,-9%
O=C1CN(C(=O)COC(=O)CCC(=O)c2ccc(Cl)cc2)c2ccccc2N1,-2%,2%,/,/,/,/
Cc1cc(NC(=O)c2ccoc2C)ccc1Br,?,-27%,7.6µM*,?,?,/
COc1cc(/C=N/NC(=O)c2ccccc2O)ccc1OC(=O)CC1SC(=O)NC1=O (centres undefined),3%,-5%,17µM*,1%,1%,/
CCOc1ccc(C2C=C(c3ccccc3)Nc3nnnn32)cc1 (centres undefined),?,1%,0%,1.6µM*,2.8µM*,14%
O=C1N(c2ccccc2)C[C@@H]2C[C@@H](c3cccs3)N3CCC[C@@]123,-7%,-24%,-5%,-32%,-23%,22µM*
Cc1ccc(/C=C/C(=O)Nc2cccnc2)o1,0%,17%,24µM*,?,26%,?
O=C(O)CN1CCNCCN(CC(=O)O)CCNCC1,/,-5%,/,/,/,/
Fc1cccc2sc(Nc3nnc(-c4ccco4)o3)nc12,2.6µM*,-11%,11µM*,2.5µM*,4µM*,3.5µM*
Cc1ccc2c(c1)c(=O)c(C(=O)c1ccncc1)cn2CC(=O)Nc1ccc(C(C)C)cc1,/,/,2%,/,/,/
COc1ccccc1CNC(=O)C1COc2ccccc2O1 (centres undefined),18µM*,-2%,?,-6%,15%,?
Cc1cc(C)n2c(nc3ccccc32)c1C(=O)NN,7%,-11%,0.38µM*,-1%,1%,/
O=C(O)[C@@H]1CCN(Cc2oc(CO)cc(=O)c2O)C1,/,/,/,/,/,-1%[9.22 µM]
COc1ccc(NC(=O)NC(C)c2ccccc2)cc1 (centres undefined),0%,3%,2%,-4%,0%,/
Cc1c(NC(=O)c2ccc(Br)o2)cccc1-c1nc2ccccc2o1,/,/,-8%,/,/,10%
CCOC(=O)c1ccc(NC(=O)C(C)N(c2ccc(OCC)cc2)S(C)(=O)=O)cc1 (centres undefined),/,/,4%,/,/,6%
CC1CN(C(=O)c2c(Br)cnn2C)CC(C)O1 (centres undefined),-2%,2%,2%,-3%,1%,5%
COc1ccccc1C(=O)Nc1cccc(NC(C)=O)c1,-1%,/,?,-5%,0%,-11%
Cc1ccc(-n2nnnc2CNC(=O)C(C)C)cc1C,/,/,8%,/,/,/
CC(=O)N[C@H](Cc1c[nH]c2ccccc12)C(N)=O,/,/,/,/,/,-8%
Cc1ccc(CNC(=O)CCCN2C(=O)c3cccnc3Oc3ccc(Cl)cc32)cc1,/,/,-11%,/,/,/
N#C/C(=C\c1ccc(N2CCOCC2)o1)C(=O)NC1CCCCC1,10%,-3%,17µM*,27%,19%,/
COc1cccc(NC(=O)C2=C(C)C(=O)OC23CCN(C(C)=O)CC3)c1,/,/,-5%,/,/,/
CCOc1ccc2nc(NC(=O)CSc3nc(SC)ns3)sc2c1,18%,-1%,24µM*,?,22%,?
SMILES,ELG1 genotox,uPA generation,FLuc modulator,Rab9 promoter act,NPC1 promoter act,SMN2 splice up
CC1=C(C(=O)Nc2cccnc2)C(c2ccccc2)n2nc(SCc3ccccc3Cl)nc2N1 (centres undefined),/,/,-3%,/,/,12%
Cc1nc(-c2ccccc2)sc1-c1ccc(SCC(=O)NCc2ccccc2Cl)nn1,/,/,-12%,/,/,/
COc1ccc(OC)c(CCNc2ncnc3onc(-c4ccc(Cl)cc4)c23)c1,/,/,4%,/,/,/
C=CCNc1nc2c3ccccc3n(C(C)=O)c2s1,?,-6%,24µM*,23%,21%,-3%
COc1cc(OC)c(NC(=O)CCc2nc(C3=CCN(Cc4cccc(Cl)c4)CC3)no2)cc1Cl,/,/,-20%,/,/,/
Cc1ccc(/C=C2\SC(=O)N(CCNC(=O)C3CSC4(C)CCC(=O)N34)C2=O)cc1 (centres undefined),-1%,0%,19µM*,8%,7%,/
COc1cc(-c2noc(CN3CCN(c4ccccc4)CC3)n2)cc(OC)c1OC,/,/,0%,/,/,26%
CC(CCN1C(N(C)C)=NC[C@@H]1C)c1ccccc1 (some centres undefined),-1%,-7%,4%,-3%,-2%,/
CS(=O)(=O)C1=NSC2=NC(=O)/C(=C\c3cccn3-c3ccccc3Cl)C(=N)N21,2%,0%,27µM*,16%,0%,-2%
COc1ccc(NC(=O)Cn2nc(C(F)(F)F)c3c2CCCC3)c(OC)c1,-7%,3%,-2%,-3%,0%,-35%
CCOC(=O)c1cccc(NC(=O)NC2COc3ccccc3C2)c1 (centres undefined),/,/,-1%,/,/,/
CC1CCN(C(=O)c2cc3c(=O)n4ccccc4nc3s2)CC1,?,-5%,?,?,?,/
O=C1C(=Cc2ccc(Br)o2)C(=O)c2ccccc21,7%,4%,13µM*,22%,9%,9%
CCOC(=O)C1CCN(C(=O)Nc2ccc3c(c2)nc(C)n3C)CC1,?,1%,0%,?,?,11µM*
O=C(O)c1ccc2nc(-c3cc4cccc(O)c4oc3=O)[nH]c2c1,/,/,0.85µM*,24%,10%,/
CC(CC(=O)N1CCN(C(=O)c2ccccc2)CC1)c1ccccc1 (centres undefined),-1%,-6%,2%,-1%,0%,/
N#C/C(=C(/O)c1ccc(-c2cccc([N+](=O)[O-])c2)o1)c1nc2ccccc2s1,-4%,-9%,3µM*,17%,8%,2%
COc1ccc(CNC(=O)Cc2ccc(NC(=O)N3CCSc4ncccc43)cc2)cc1,/,/,-4%,/,/,/
CCn1c2ccccc2c2cc(NC(=O)c3cc(OC)cc(OC)c3)ccc21,9%,2.2µM*,-9%,-35%,-14%,?
Cc1nn(CC(=O)NCCc2ccccc2)c(=O)c2nn(-c3ccccc3)c(C)c12,/,/,-10%,/,/,/
Cc1nc(N)sc1C(=O)N/N=C/c1ccco1,7%,-2%,?,1%,0%,14%
COC(=O)c1ccc(NC(=O)CSc2ccccn2)cc1,?,0%,?,13%,2%,-14%
CCc1cccc(NC(=O)Cn2c(=O)n(CC3CCC(C(=O)NCCc4ccccc4)CC3)c(=O)c3ccccc32)c1 (centres undefined),/,/,-6%,/,/,-8%
Cc1ccc(Nc2nnc(SC(C)C(=O)Nc3c(C)n(C)n(-c4ccccc4)c3=O)s2)cc1 (centres undefined),0%,-2%,11µM*,0%,-1%,6%
